# Screening data (PubChem)
# FBPA coupling cs: coupling enzyme interference in Giardia aldolase counter-screen; coupling enzyme system counterscreen, AmpLite Red fluorescence; activity change, negative = inhibition, % at 58.2 µM, hits read low; 0.67% of 290,000 active; AID 2472; in the data active means activity change below about -30%
#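 Counterscreen of the coupled detection system alone, without aldolase: glyceraldehyde-3-phosphate coupling enzymes plus AmpLite Red readout. Compounds at 57.5 uM final, 10 min RT preincubation, 20 min RT reaction, fluorescence 525/598 nm.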
# TrxR1 substrate: is turned over as a substrate by rat TrxR1; purified TrxR1 substrate turnover, NADPH consumption readout; Potency, µM (highest dose often 114 µM), for the others: at the highest dose activity change, negative = substrate turnover; O89049; 0.01% of 390,000 active; further: potency means the concentration at half of the fitted maximal effect; nearly all actives have a fitted effect of over 50% in size
#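 Rat TrxR1, dispensed at 90 nM, was prereduced with 400 uM NADPH (final) for 5 min at ~22 deg C, then incubated with compound 15 min before 400 uM selenite. A first-read NADPH fluorescence drop versus no-compound background flagged substrates.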
# GALK inhibitor: galactokinase (human) inhibition. P51570. Potency, µM (top dose mostly 57.5 µM), for inactives: at the top dose activity change, negative = inhibition, hits mostly inhibitors. 0.007% of 270,000 active. Purified GALK, Kinase-Glo residual ATP luminescence; further: potency means the concentration at half of the fitted maximal effect
#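 Kinase-Glo Plus luminescence measured ATP left after a 1 h room-temperature reaction. The reaction used 5 nM GALK, 100 uM galactose and 35 uM ATP at pH 8.0 (20 mM HEPES, 5 mM MgCl2, 60 mM NaCl, 1 mM DTT, 0.01% BSA).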
# USP1 inh: inhibitors of human USP1/UAF1 deubiquitinase; O94782; recombinant USP1/UAF1, Ub-Rhodamine cleavage fluorescence; Potency, µM (highest dose often 57.1 µM), without a hit: at the top dose activity change, negative = inhibition, most hits filed as inhibitors; 0.23% of 390,000 active; AID 743255; further: potency means the concentration at half of the fitted maximal effect; nearly all actives have a fitted effect of over 60% in size
# Target sequence (O94782 whole entry, looked up): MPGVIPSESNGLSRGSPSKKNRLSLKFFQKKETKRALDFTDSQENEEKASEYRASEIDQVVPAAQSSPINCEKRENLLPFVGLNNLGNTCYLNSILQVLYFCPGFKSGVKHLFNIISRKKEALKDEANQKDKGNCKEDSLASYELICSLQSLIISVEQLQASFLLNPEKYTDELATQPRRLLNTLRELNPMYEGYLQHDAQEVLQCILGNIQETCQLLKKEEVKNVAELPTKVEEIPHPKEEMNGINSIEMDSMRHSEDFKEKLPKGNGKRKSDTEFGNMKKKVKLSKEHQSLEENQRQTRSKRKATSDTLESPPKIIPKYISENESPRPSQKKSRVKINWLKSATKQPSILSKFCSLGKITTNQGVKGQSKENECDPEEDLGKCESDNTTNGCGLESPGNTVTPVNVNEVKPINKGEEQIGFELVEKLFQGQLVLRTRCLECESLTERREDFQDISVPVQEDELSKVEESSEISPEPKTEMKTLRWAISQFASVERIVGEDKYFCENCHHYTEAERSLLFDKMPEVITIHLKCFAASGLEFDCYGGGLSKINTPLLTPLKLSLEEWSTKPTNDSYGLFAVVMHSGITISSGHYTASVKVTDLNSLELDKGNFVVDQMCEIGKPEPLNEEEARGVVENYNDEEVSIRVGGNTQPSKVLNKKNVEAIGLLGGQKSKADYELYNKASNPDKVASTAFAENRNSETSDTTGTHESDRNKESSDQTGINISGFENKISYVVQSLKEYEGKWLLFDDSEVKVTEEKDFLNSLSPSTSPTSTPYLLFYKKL
#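 High-throughput fluorogenic screen: 1nM USP1/UAF1 complex, Ub-Rho substrate 150nM final, 50mM HEPES pH 7.8 with 0.5mM EDTA, 0.1 mg/ml BSA, 1mM TCEP and 0.01% Tween-20.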
# rTrxR1 inhibitor: rat TrxR1 inhibition; 1% of 390,000 active; Potency, µM (doses to about 114 µM), for inactives: top-dose activity change, negative = inhibition, usual class: inhibitors; recombinant rTrxR1, NADPH fluorescence consumption, selenite substrate; further: potency means the concentration at half of the fitted maximal effect; nearly all actives have a fitted effect of over 65% in size
#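 Rat TrxR1 (90 nM in the dispensed reagent) was pre-reduced with 400 uM NADPH for 5 min at room temperature, then incubated with compound for 15 min. After 400 uM selenite was added, NADPH fluorescence (Ex 340/Em 450 nm) was followed for 8 min.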
# The depositor's hits bear a star; ? = inconclusive; nt = no result given; ! = not active in a repeat; [ ] = another dose, or the depositor's remark. An excerpt weighted towards active compounds, which were near 1.5% of everything screened. Unless noted, the call rests on the fitted dose curve; in most records, active means well fitted curve in the direction sought with a large enough effect; inconclusive means small, poorly fitted or top-dose-only effect, or another doubt; inactive means no such curve, though single readings can be large; an effect the other way counts as inactive or inconclusive. On the % scale 0 is the no-effect control and ±100 the full control effect.
SMILES,FBPA coupling cs,TrxR1 substrate,GALK inhibitor,USP1 inh,rTrxR1 inhibitor
COc1cc(/C=C2\C(=O)NC(=O)N(c3ccccc3)C2=O)c([N+](=O)[O-])cc1OC,-5.8,6.6%[57.1 µM],3.5%,-21.4%,7.08µM*
Cc1cccc(N2C(=O)NC(=O)/C(=C\C=C\c3ccco3)C2=O)c1,4.1,-10.6%,-5.1%,-15.5%,?
Nc1cncc(C(=O)O)c1,-30.9*!,16.1%,1.7%,-6.3%,-10.2%
O=[N+]([O-])c1cc(C(F)(F)F)c(Cl)c([N+](=O)[O-])c1Nc1ncc(C(F)(F)F)cc1Cl,nt,-7.2%,nt,nt,?
CN1CC[C@@]2(C)c3cc(O)ccc3N(C)[C@@H]12,-77.9*,-6.5%,nt,28.2µM*,-12.9%
O=C(Nc1ccc2nc(SCC(=O)N3CCCc4ccccc43)sc2c1)c1cccc(F)c1,nt,9.6%,nt,-14.4%,39.3%
Cc1ccc(/C=C2/C(=O)NC(=O)N(Cc3ccc(F)cc3)C2=O)o1,0.0,nt,nt,nt,nt
CCCCCCn1c(O)c(C=NCCN2CCOCC2)c(=O)[nH]c1=O,1.9,0.5%,nt,-10.7%,14.8%
CC[C@@H](CO)NC(=O)[C@@H]1C=C2c3cccc4c3c(cn4C)C[C@H]2N(C)C1,-56.4*!,11.4%[57.1 µM],-1.7%,?,46.2%
CC(=O)Oc1c2c(c(CC=C(C)C)c3c1C(=O)C1=CC4CC5C(C)(C)OC(C/C=C(\C)C(=O)O)(C4=O)[C@]15O3)OC(C)(CCC=C(C)C)C=C2 (stereo partly drawn),-1.9,nt,nt,nt,nt
N=C(N)c1ccc(-c2ccc(-c3ccc(C(=N)N)cc3)o2)cc1,nt,473.2%,nt,nt,?
COc1cc2c(ccc3c4cc(OC)c(OC)cc4c[n+](C)c23)cc1O,nt,0.4%,nt,-8.4%,4.3%
O=C1Nc2ccc(Br)cc2C(c2ccccc2)=NC1O (stereo not drawn),-1.1,-1.0%,nt,-0.5%,1.7%
NC1CCCCC1N (stereo not drawn),-0.6,nt,nt,nt,nt
C=CCN1C(=O)/C(=C/c2ccc(Br)s2)C(=O)NC1=S,0.1,-2.3%,-7.2%,?,6.31µM*
O=C=NCCCCN=C=O,3.7,nt,nt,nt,nt
COc1ccc(N2C(=O)/C(=C/c3cc(C)n(-c4ccc(C)cn4)c3C)C(=O)NC2=S)c(OC)c1,-0.7,-3.4%,-2.0%,-22.9%,?
CN(C(=O)Cc1ccc(Cl)c(Cl)c1)[C@H](CN1CCCC1)c1cccc(N=C=S)c1,0.9,nt,nt,nt,nt
Cc1cccc(N2C(=O)NC(=O)/C(=C/c3ccc([N+](=O)[O-])o3)C2=O)c1,-35.9*,-3.5%,-1.0%,?,12.6µM*
Cc1ccc(/C=C2\C(=O)NC(=O)N(CCc3ccc(F)cc3)C2=O)s1,3.5,8.3%,-1.3%,3.2%,-14.0%[57.1 µM]
Cn1ncc2c(NCc3ccco3)ncnc21,nt,5.4%,nt,nt,?
CN(C)C(CSC(N)=O)CSC(N)=O,-2.2,nt,nt,nt,nt
CC(Cc1ccc(C(C)(C)C)cc1)CN1CCCCC1 (stereo not drawn),0.7,nt,nt,nt,nt
CN[C@@H](C)[C@H](O)c1ccccc1,nt,-1.9%,nt,nt,25.1µM*!
COc1ccc(OC)c(N2C(=O)NC(=O)/C(=C/c3ccc([N+](=O)[O-])s3)C2=O)c1,-33.4*,4.6%[57.1 µM],-5.3%,15.8µM*,?
SMILES,FBPA coupling cs,TrxR1 substrate,GALK inhibitor,USP1 inh,rTrxR1 inhibitor
CCN1C(=O)/C(=C\c2ccc([N+](=O)[O-])s2)C(=O)NC1=S,-40.4*,nt,-1.2%,nt,nt
O=C(Nc1ccc2nc(SCC(=O)N3CCOCC3)sc2c1)c1ccc(Cl)cc1,nt,9.2%,nt,-19.8%,41.3%
CC(C)CNC(=O)c1c(N)n(Cc2ccc3c(c2)OCO3)c2nc3ccccc3nc12,-50.6*,66.4%,0.9%,-21.2%,14.8%
CN1CCN(c2ccc(N)cc2Cl)CC1,-31.6*,-5.7%[57.1 µM],0.6%,-10.8%,-0.1%[57.1 µM]
CN1C(=O)C(=Cc2ccccc2Oc2ccc(Cl)cc2)C(=O)N(C)C1=O,1.0,-2.1%,1.1%,-9.6%,?
CN1CC[C@@]2(C)c3cc(O)ccc3N(C)C2O1 (stereo partly drawn),-71.9*,2.1%,nt,nt,-7.6%
CCN1C(=O)NC(=O)/C(=C\c2cn(CC(=O)N3CCCCC3C)c3ccccc23)C1=O (stereo not drawn),7.0,-5.0%,-4.2%,-18.3%,20µM*
Oc1c(C(Nc2cccnc2)c2ccccc2F)ccc2cccnc12 (stereo not drawn),nt,0.8%,nt,nt,1.41µM*
NNc1n[nH]c(=S)n1N,-62.1*,1.0%,nt,-20.1%,-14.1%
COc1cc2c(cc1O)C(CCc1ccc(Cl)cc1)N(C)CC2 (stereo not drawn),1.8,nt,nt,nt,nt
Cc1ccc(S(=O)(=O)Oc2ccccc2C=C2C(=O)N(C)C(=O)N(C)C2=O)cc1,-1.7,-2.6%,7.2%,-2.9%,50.1µM*
COc1cccc(NC(=O)C2CCN(c3nnc(C)c4c(C)n(-c5ccccc5)nc34)CC2)c1,nt,15.3%[57.1 µM],nt,4.0%,28.5%[57.1 µM]
CN1CC[C@@]2(c3cccc(O)c3)Cc3nc4ccccc4cc3C[C@H]2C1,-0.3,nt,nt,nt,nt
N#CC(C#N)=Cc1ccc(C=C(C#N)C#N)cc1,-22.7,-5.4%,nt,?,7.94µM*
O=c1c2ccccc2nc(-c2ccccc2)n1-c1ccccc1,3.4,0.1%,-0.5%,-9.7%,28.9%
Cc1ccc(/C=C2/C(=O)NC(=O)N(CCc3ccc(F)cc3)C2=O)s1,3.7,2.3%,-0.3%,-20.0%,-33.9%
O=C(O)CC1OCC=C2CN3CCC45C6=CC(=O)C(=O)C([N+](=O)[O-])=C6NC4C1C2CC35 (stereo not drawn),-92.5*,15.8µM*,10µM*,5.01µM*,15.8µM*
CC[C@H](C)/C=C(C)/C=C/C1=CC2=C(Cl)C(=O)[C@@](C)(OC(C)=O)C(=O)C2=CO1,nt,0.0%[57.1 µM],nt,31.6µM*,?
CC(C)N(C(=O)CCl)c1ccccc1,4.3,11.6%,nt,-14.6%,20µM*
Cc1ccc2cc(C=C(C#N)C#N)c(Cl)nc2c1,-0.5,-3.1%,-1.1%,8.0%,25.1µM*
O=C1NC(=O)N(c2ccc3c(c2)OCO3)C(=O)/C1=C/c1cccs1,1.6,1.1%,-1.3%,-21.9%,44.7µM*
Cc1ccc(/C=C2\C(=O)NC(=S)N(c3cccc(F)c3)C2=O)o1,3.4,-2.6%,4.2%,?,7.94µM*
COC(=O)[C@]1(C)CC[C@@]2(C)CC[C@@]3(C)C4=CC=C5C(=CC(=O)C(O)=C5C)[C@@]4(C)CC[C@@]3(C)C2C1 (stereo partly drawn),-2.8,nt,nt,nt,nt
O=c1oc(Cl)c(Cl)c2ccccc12,nt,3.8%[57.1 µM],nt,-18.8%,7.52µM*
CCOc1cc(/C=C2\C(=O)NC(=O)N(CCc3ccc(F)cc3)C2=O)ccc1O,2.1,-5.0%,-1.3%,-16.6%,11.2µM*
